Molecules are shown by their SMILES. Results filed as inconclusive are left out. A number with no mark means an inactive call. Calls of active or inactive are those of the source. Unless noted, the call rests on the fitted dose curve; in most records, active means well fitted curve in the direction sought with a large enough effect; inconclusive means small, poorly fitted or top-dose-only effect, or another doubt; inactive means no such curve, though single readings can be large; an effect the other way counts as inactive or inconclusive.

In PubChem BioAssay (NCATS) one finds Potency and activity, negative = inhibition data, which are given here for 31 molecules.

Assay [1] in a line: qHTS for Inhibitors of Plasmodium falciparum (DD2) proliferation (AID 504314). Further: potency means the concentration at half of the fitted maximal effect.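 On activity, negative = inhibition: parasite DNA measured by SYBR Green fluorescence after red cell lysis; plate controls were DMSO vehicle for no effect and artemisinin wells for full effect.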 Summed up:
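Fluorescence read-out (ex 485/em 535 nm) of SYBR Green-stained parasite DNA quantifies intraerythrocytic growth. Cultures at 0.3% parasitemia and 2.5% hematocrit were treated for 72 h; data normalized to DMSO and 0.29 uM artemisinin wells.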

Assay [2] can be described thus: qHTS for Inhibitors of Plasmodium falciparum (7G8) proliferation (AID 504316).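 Further: series mostly up to about 6.7 µM; 0% = DMSO vehicle and -100% = 0.29 µM artemisinin full kill; nearly all actives have a fitted effect of over 65% in size.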 Summed up: (§1)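 Erythrocytes infected with P. falciparum line (0.3% parasitemia, 2.5% hematocrit final) incubated with compounds 72 h at 37 °C, 5% CO2; SYBR Green lysis buffer added, fluorescence read next day. Normalized to 0.29 uM artemisinin and DMSO.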
Background: Quantitative high-throughput screening tests each substance at several concentrations.

The nature of assay [3]: qHTS for Inhibitors of Plasmodium falciparum (HB3) proliferation (AID 504318). Further: nearly all actives have a fitted effect of over 60% in size. Further: potency means the concentration at half of the fitted maximal effect. In a few lines:
as §1

Assay [4] can be described thus: qHTS for Inhibitors of Plasmodium falciparum (CP250) proliferation (AID 504320).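 Further: plate controls were DMSO vehicle for no effect and 0.29 µM artemisinin control for full effect.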 Summed up:
as §1

Assay [5] addresses Atrial natriuretic peptide receptor 1 (Homo sapiens) (UniProt P16066). Nature of the assay: Natriuretic polypeptide receptor (hNpr1) antagonism - Pilot CMLD screen (AID 1347052; calls by dose curve;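 further: HEK293 cells with hNpr1 stimulated by hNppA peptide at 0.1 nM; cGMP level read as GloSensor luciferase luminescence after agonist stimulation; series mostly up to about 9.2 µM; on the % scale 0 is the no-effect control and ±100 the full control effect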).

Atrial natriuretic peptide receptor 1 (Homo sapiens), sequence (P16066 whole entry, looked up): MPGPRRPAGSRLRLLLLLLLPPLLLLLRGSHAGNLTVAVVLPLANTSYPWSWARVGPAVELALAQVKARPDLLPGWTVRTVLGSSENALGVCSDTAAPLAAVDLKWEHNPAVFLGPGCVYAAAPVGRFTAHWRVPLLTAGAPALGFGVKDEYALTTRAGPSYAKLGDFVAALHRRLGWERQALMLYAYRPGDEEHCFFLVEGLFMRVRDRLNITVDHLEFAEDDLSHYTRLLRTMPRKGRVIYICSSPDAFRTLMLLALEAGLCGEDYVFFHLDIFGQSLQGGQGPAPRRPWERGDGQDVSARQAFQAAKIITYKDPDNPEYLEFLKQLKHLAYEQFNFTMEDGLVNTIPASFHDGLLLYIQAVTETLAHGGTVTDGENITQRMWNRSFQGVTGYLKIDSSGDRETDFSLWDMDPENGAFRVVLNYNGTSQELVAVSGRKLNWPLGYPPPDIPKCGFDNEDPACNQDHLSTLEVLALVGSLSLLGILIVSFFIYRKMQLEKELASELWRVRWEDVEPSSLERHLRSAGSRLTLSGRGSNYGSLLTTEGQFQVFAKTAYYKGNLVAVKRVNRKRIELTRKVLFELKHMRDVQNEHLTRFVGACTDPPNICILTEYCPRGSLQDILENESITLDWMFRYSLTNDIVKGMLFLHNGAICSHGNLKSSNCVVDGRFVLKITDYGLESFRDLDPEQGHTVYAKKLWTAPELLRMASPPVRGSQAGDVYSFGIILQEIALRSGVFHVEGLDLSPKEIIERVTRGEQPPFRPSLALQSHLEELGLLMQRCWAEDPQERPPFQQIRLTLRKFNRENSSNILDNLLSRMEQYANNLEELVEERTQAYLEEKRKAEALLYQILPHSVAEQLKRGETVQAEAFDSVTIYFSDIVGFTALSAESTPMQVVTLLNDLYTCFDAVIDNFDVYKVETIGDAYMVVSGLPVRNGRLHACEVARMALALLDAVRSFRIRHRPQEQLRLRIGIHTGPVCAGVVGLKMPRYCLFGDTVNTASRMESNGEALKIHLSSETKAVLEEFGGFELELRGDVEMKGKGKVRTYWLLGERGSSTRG

Turning to `COC(=O)CC=C[C@@H](C)[C@@H](C=NOC[C@@H](C)[C@H](OCc1ccccc1)C(C)C)NS(=O)(=O)c1ccc(C)cc1`, the Potency entry in assay [1], in assay [2], in assay [3], in assay [4] and in assay [5] was “inactive” each time.
On to `C=CCC12C=C(OC)C(=O)C(C1=O)C1c3ccccc3CC12` (centres undefined), for which the Potency entry in assay [1], in assay [3], in assay [4] and in assay [5] was “inactive” in each case.
On to `CC#CCC1(C(=O)OC)C(=O)NC[C@H]1c1ccccc1` (some centres undefined), for which the Potency result in assay [1], in assay [3], in assay [4] and in assay [5] was “inactive” in each case.
In the case of `C=CCN1c2ccccc2[C@]23C[C@@H](C(=O)OC)N(C(=O)c4cccs4)C2=NC(C(=O)OC)=C(C(=O)OC)[C@H]13`, the Potency entry in assay [1], in assay [3] and in assay [5] was “inactive” throughout.
Regarding `COC(=O)N[C@@H](CCc1ccccc1)[C@]1(C(C)=O)CCCC1=O`, the Potency result in assay [1], in assay [3], in assay [4] and in assay [5] was “inactive” throughout.
As to `COc1ccc(C=CN(CCc2ccc(OC)c(OC)c2)C(=O)c2ccccn2)cc1`, the Potency entry in assay [1], in assay [3], in assay [4] and in assay [5] was “inactive” throughout.
As for `COC(=O)C(C(=O)OC)c1ccccc1[N+](=O)[O-]`, the Potency result in assay [1], in assay [2], in assay [4] and in assay [5] was “inactive” throughout.
`COc1ccc2c(c1)O[C@@H](c1cccc(C(F)(F)F)c1)[C@H](OC(=O)Nc1ccc(OC(F)F)cc1)C2=O`: the Potency entry in assay [1], in assay [3], in assay [4] and in assay [5] was “inactive” each time.
Consider `COc1ccc2c(c1)[C@@H](NC(=O)C(F)(F)F)[C@@H]1CCCC[C@]21c1ccccc1`, for which the Potency entry in assay [1], in assay [2], in assay [4] and in assay [5] was “inactive” throughout.
As for `CCC12C=C(C=Cc3ccccc3)C(CC)(C1)C(c1ccccc1)CC2=O` (centres undefined), the Potency entry in assay [1], in assay [3], in assay [4] and in assay [5] was “inactive” in each case.
On to `CC(C)[C@@H](OCc1ccccc1)[C@H](C)C=NOC[C@@H](C)[C@H](OCc1ccccc1)C(C)C`, for which the Potency result in assay [1], in assay [3] and in assay [5] was “inactive” each time.
`COC(=O)C(C(=O)OC)[C@@H]1O[C@@]23COCC[C@]2(C)[C@@H]3c2ccccc21`: the Potency result in assay [1], in assay [3], in assay [4] and in assay [5] was “inactive” each time.
Take `COC(=O)CC=C[C@@H](C)[C@H](O)c1ccccc1Br`: the Potency result in assay [1] and in assay [5] was “inactive” in each case. For the same molecule, the Potency in assay [3] was 1900 nM (active).
Regarding `CC1(OC(=O)c2ccc(Cl)nc2)C(=O)Cc2cc(-c3ccsc3)ncc2C1=O` (centres undefined), the activity, negative = inhibition in assay [1] was -1.5% [at 1.12 µM]. For the same molecule, the Potency result in assay [3] and in assay [5] was “inactive” throughout.
Consider `COC(=O)N[C@@H](c1ccc(Cl)cc1)C(C(C)=O)C(=O)OC` (some centres undefined), for which the Potency entry in assay [1], in assay [3], in assay [4] and in assay [5] was “inactive” throughout.
As to `CCOC(=O)CN1C(=O)NC(c2ccc(Br)cc2)C(C(C)=O)=C1C` (centres undefined), the Potency result in assay [1], in assay [3], in assay [4] and in assay [5] was “inactive” each time.
For `COc1ccc2c(c1)[C@@]1(OCCC=C[C@@H]1C)C(=O)N2Cc1ccc(Br)cc1`, the Potency result in assay [1], in assay [3], in assay [4] and in assay [5] was “inactive” each time.
As for `COC(=O)[C@H]1[C@H](CCc2ccccc2)NC(=O)N(Cc2ccccc2)[C@H]1C`, the Potency result in assay [1], in assay [3], in assay [4] and in assay [5] was “inactive” each time.
As to `CC1=C[C@@H](COCc2ccccc2)O[C@@]2(C1)C(=O)N(Cc1ccc(Br)cc1)c1ccccc12`, the Potency result in assay [1], in assay [2], in assay [4] and in assay [5] was “inactive” throughout.
On to `C#CCN1C(=O)C2(CC(C)=C[C@@H](C)O2)c2c(Br)cccc21` (some centres undefined), for which the Potency entry in assay [1], in assay [2], in assay [4] and in assay [5] was “inactive” throughout.
Turning to `COc1ccc2c(c1)[C@@]1(OCCC=C[C@@H]1C)C(=O)N2CC=C(C)CCC=C(C)C`, the Potency result in assay [1], in assay [3], in assay [4] and in assay [5] was “inactive” throughout.
Regarding `O=C(NN=C1C[C@@H](O)[C@H](O)[C@H]2[C@@H]3C(=O)N(Cc4ccc5c(c4)OCO5)C(=O)[C@@H]3CC[C@H]12)OCc1ccccc1`, the Potency entry in assay [1], in assay [3] and in assay [5] was “inactive” throughout.
`C#CCCCON=C1C[C@@H](O)[C@H](O)[C@H]2[C@@H]3C(=O)N(C4CCCCC4)C(=O)[C@@H]3CC[C@H]12`: the Potency entry in assay [1], in assay [2], in assay [4] and in assay [5] was “inactive” in each case.
Consider `C=CC[C@@H]1C=C[C@H](ON=C2c3cc(OC)ccc3O[C@H](c3cccc(OC)c3)[C@@H]2O)[C@H](CO)O1`, for which the Potency result in assay [1], in assay [3], in assay [4] and in assay [5] was “inactive” in each case.
`C[C@@H]1CC2=CCCC2[C@]2(O1)C(=O)N(Cc1ccc(Br)cc1)c1cccc(Br)c12` (some centres undefined): the Potency result in assay [1], in assay [2], in assay [4] and in assay [5] was “inactive” throughout.
With `Cc1cc(C)c(-c2cc([C@H](C)ON=C[C@@H](C)[C@H](OCc3ccccc3)C(C)C)on2)c(C)c1`, the Potency entry in assay [1], in assay [3] and in assay [5] was “inactive” throughout.
As for `C=CC[C@@]1(c2ccc(Br)cc2OC)Oc2ccccc2-c2nccnc21`, the Potency result in assay [1], in assay [2], in assay [4] and in assay [5] was “inactive” in each case.
On to `COc1cc2c(cc1OC)[C@@H]1O[C@](CCCCN3C(=O)c4ccccc4C3=O)(C2)OC2=C1C(=O)OC1(CCCCC1)C2`, for which the Potency in assay [1] is 1690 nM (active); in assay [3] it was 1900 nM (active). For the same molecule, the Potency entry in assay [4] and in assay [5] was “inactive” in each case.
`C=C(COC)C1=CCC(C(=O)OC)(C(=O)OC)[C@@H](C[N+](=O)[O-])c2ccccc21`: the Potency result in assay [1], in assay [3], in assay [4] and in assay [5] was “inactive” throughout.
Regarding `Cc1cccc(C)c1Nc1oc(-c2ccccc2)nc1-c1cccc2ccccc12`, the Potency entry in assay [1], in assay [3], in assay [4] and in assay [5] was “inactive” in each case.
For the molecule `CC1(OC(=O)C2CCCC2)C(=O)C=C2C=C(c3ccsc3)N(Cc3ccc4c(c3)OCO4)C=C2C1=O` (centres undefined), the activity, negative = inhibition in assay [1] was -6.6% [at 1.12 µM]. Also, the Potency result in assay [2], in assay [4] and in assay [5] was “inactive” in each case.
